The record followed here is PubChem BioAssay (NCATS).

Where “and” joins values, the source holds several entries; their conditions need not be identical. Equal values may be shown once. Records with an inconclusive call do not appear. Entries that show only a call come without a potency. Calls of active or inactive are those of the source. Unless noted, calls follow the shape of the dose curve; as a rule, active = well fitted inhibition curve with a large enough effect; inconclusive = small, poorly fitted or top-dose-only effect; inactive = flat fitted curve, though single readings scatter.

Experiment [1] addresses DNA dC->dU-editing enzyme APOBEC-3G (Homo sapiens) (UniProt Q9HC16). The experiment can be described thus: qHTS for inhibitors of Vif-A3G interactions: Validation (AID 588379). The method in brief:
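Yellow fluorescence (Ex 488, Em 500-530) of Vif-coexpressing HeLa A3G-eYFP cells, scanned by Acumen cytometer, reports blocked A3G degradation. Cells plated at 700/well overnight at 37 deg C before compound addition, then a further overnight compound incubation at 37 deg C.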
(In qHTS, concentration-response curves come from the screen itself.)

Experiment [2] addresses Voltage-gated inwardly rectifying potassium channel KCNH2 (Homo sapiens) (UniProt Q12809). The experiment can be described thus: qHTS Assay for Small Molecule Inhibitors of the Human hERG Channel Activity (AID 588834).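 Also: top concentration of the series differs between compounds; lower thallium flux fluorescence means stronger hERG block; nearly all actives have a fitted effect of over 50% in size.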 In short, it runs like this:
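hERG block measured as reduced thallium-dye (FluxOR) fluorescence after stimulation buffer addition, read over 2 min. Cells were hERG-BacMam-transduced U2OS exposed to compound ~10 min […]; concentration-response fitted with Hill equation for AC50.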

Experiment [3] concerns the target Luciferin 4-monooxygenase (Photinus pyralis) (UniProt P08659). The experiment can be described thus: Biochemical firefly luciferase enzyme assay for NPC (AID 624030).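 Also: purified P. pyralis luciferase at 10 nM with luciferin and ATP substrate; series mostly up to about 59 µM; nearly all actives have a fitted effect of over 70% in size.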 The method in brief:
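Direct inhibition of firefly luciferase enzyme (10 nM final, 50 mM Tris Acetate) assessed by luminescence within 5 minutes. Percent activity scaled between DMSO and PTC124 positive control, with concentration-effect curves classified by fit quality and response.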

For experiment [4], the target named is Glucocorticoid receptor (Homo sapiens) (UniProt P04150). The experiment can be described thus: qHTS assay for small molecule antagonists of glucocorticoid receptor signaling (AID 588533; active = well fitted inhibition curve with a large enough effect in the signal ratio, with a control signal flat, not every such curve was filed as active; the % refers to the signal ratio;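 also: cells stimulated with 2 nM dexamethasone as agonist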). The method in brief: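 Antagonist-mode qHTS: compound titrations added to GRE-bla HeLa cells, then dexamethasone 2 nM final; 18 h, 37 C. CCF4 FRET fluorescence normalized to dexamethasone and DMSO; IC50 from Hill fit.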

The target of experiment [5] is Vitamin D3 receptor (Homo sapiens) (UniProt P11473). The experiment can be described thus: qHTS assay for small molecule antagonists of vitamin D receptor signaling (AID 588541; calls by dose curve;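 also: receptor activated by calcitriol during compound treatment; series mostly up to about 77 µM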). The method in brief: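 Antagonist-mode beta-lactamase reporter assay: HEK293T VDR-UAS-bla cells were exposed to titrated compound alongside 1-alpha,25-dihydroxyvitamin D3 at 3 nM final for 16 h. Values were normalized to the 50 nM agonist control and DMSO basal, with IC50 and efficacy from Hill equation fits.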

Experiment [6] shares this target. The experiment can be described thus: qHTS assay for small molecule agonists of vitamin D receptor signaling (AID 588543; calls by dose curve). In short, it runs like this: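 Agonist-mode beta-lactamase reporter: HEK293T VDR-UAS-bla cells in charcoal-stripped 2% FBS, compound series 16 h 37 C, CCF4 2 h RT. EC50 from Hill fit, scaled against DMSO and 50 nM calcitriol control.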
Experiment [7] in a line: qHTS assay for small molecule agonists of retinoid X receptor alpha signaling (AID 588544; calls by dose curve). The note with it: HEK293T RXRa-UAS-bla, beta-lactamase reporter, 18 h; 530 nm emission.
The target in experiment [8] is Retinoic acid receptor RXR-alpha (Homo sapiens) (UniProt P19793). The experiment is described as above.
Experiment [9] deals with Thyroid hormone receptor beta (Homo sapiens) (UniProt P10828). The experiment can be described thus: qHTS assay for small molecule agonists of thyroid hormone receptor beta signaling (AID 588545; calls by dose curve). The method in brief:
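Stimulation of a TR-driven beta-lactamase reporter was quantified in GripTite HEK 293 cells. Compound series ran for 18 hrs; curves were normalized to T3 and DMSO controls and fitted to yield EC50.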

The nature of experiment [10]: qHTS assay for small molecule antagonists of retinoid X receptor alpha signaling (AID 588546; active = well fitted inhibition curve with a large enough effect in the signal ratio, with a control signal flat, not every such curve was filed as active; the % refers to the signal ratio;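 also: cells stimulated with 9-cis-retinoic acid as agonist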). The note with it: HEK293T RXRa-UAS-bla, beta-lactamase ratio, antagonist mode; measured here: W530 green channel, cytotoxicity proxy. The method in brief: (§1)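 Beta-lactamase reporter inhibition, read as CCF4 fluorescence ratio (ex 405, em 460/530 nm) after 2 h at RT. HEK293T UAS-bla cells, 2500/well, were stimulated with 9-cis-RA at 500 or 100 nM final alongside test compound for 18 h at 37 C.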

Experiment [11] has as its target Retinoic acid receptor RXR-alpha (Homo sapiens) (UniProt P19793). The description is as above. The note with it: HEK293T RXRa-UAS-bla, beta-lactamase ratio, antagonist mode. The method in brief:
as §1

The target in experiment [12] is Thyroid hormone receptor beta (Homo sapiens) (UniProt P10828). The experiment can be described thus: qHTS assay for small molecule antagonists of thyroid hormone receptor beta signaling (AID 588547; active = well fitted inhibition curve with a large enough effect in the signal ratio, with a control signal flat, not every such curve was filed as active; the % refers to the signal ratio;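 also: cells stimulated with 0.4 nM T3 agonist during compound exposure; series mostly up to about 77 µM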). The note with it: TR-UAS-bla HEK293, beta-lactamase ratio, antagonist mode, 18 h. The method in brief:
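Inhibition of T3-driven (0.4nM final) beta-lactamase reporter activity was measured over 0.59 nM to 92 uM compound after 18 h at 37 C. The cells were GripTite HEK293 TR-UAS-bla in charcoal/dextran-stripped serum, with CCF4 ratio read-out and IC50 from Hill fits.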

Chain of Luciferin 4-monooxygenase (Photinus pyralis) (P08659 whole entry, looked up): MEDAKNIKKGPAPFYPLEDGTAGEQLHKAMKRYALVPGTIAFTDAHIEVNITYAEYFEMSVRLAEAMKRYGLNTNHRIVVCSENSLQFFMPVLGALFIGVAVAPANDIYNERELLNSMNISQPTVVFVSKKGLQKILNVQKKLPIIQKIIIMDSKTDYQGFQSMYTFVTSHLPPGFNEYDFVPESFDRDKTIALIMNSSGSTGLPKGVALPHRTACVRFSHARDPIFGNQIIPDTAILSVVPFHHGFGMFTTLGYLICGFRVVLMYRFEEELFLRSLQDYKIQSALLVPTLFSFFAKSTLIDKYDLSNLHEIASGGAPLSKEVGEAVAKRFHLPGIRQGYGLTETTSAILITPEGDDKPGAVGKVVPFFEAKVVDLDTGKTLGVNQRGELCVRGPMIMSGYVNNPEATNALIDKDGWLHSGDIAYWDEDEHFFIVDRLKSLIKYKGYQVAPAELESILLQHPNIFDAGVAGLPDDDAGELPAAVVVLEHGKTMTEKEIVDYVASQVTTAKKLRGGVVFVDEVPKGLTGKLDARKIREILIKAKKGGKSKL
Chain of Vitamin D3 receptor (Homo sapiens) (P11473 whole entry, looked up): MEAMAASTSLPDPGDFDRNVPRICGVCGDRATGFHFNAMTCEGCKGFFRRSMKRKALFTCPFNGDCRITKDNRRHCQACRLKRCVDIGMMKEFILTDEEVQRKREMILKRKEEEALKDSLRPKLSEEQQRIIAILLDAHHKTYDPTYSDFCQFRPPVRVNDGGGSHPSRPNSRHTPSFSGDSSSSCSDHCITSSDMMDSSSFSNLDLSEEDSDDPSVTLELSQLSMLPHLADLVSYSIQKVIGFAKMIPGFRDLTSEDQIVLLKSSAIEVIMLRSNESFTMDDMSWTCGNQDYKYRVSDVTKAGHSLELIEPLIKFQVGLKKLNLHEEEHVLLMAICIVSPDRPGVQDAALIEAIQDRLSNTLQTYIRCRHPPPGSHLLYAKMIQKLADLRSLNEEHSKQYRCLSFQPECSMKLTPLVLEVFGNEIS
Chain of Voltage-gated inwardly rectifying potassium channel KCNH2 (Homo sapiens) (Q12809 whole entry, looked up): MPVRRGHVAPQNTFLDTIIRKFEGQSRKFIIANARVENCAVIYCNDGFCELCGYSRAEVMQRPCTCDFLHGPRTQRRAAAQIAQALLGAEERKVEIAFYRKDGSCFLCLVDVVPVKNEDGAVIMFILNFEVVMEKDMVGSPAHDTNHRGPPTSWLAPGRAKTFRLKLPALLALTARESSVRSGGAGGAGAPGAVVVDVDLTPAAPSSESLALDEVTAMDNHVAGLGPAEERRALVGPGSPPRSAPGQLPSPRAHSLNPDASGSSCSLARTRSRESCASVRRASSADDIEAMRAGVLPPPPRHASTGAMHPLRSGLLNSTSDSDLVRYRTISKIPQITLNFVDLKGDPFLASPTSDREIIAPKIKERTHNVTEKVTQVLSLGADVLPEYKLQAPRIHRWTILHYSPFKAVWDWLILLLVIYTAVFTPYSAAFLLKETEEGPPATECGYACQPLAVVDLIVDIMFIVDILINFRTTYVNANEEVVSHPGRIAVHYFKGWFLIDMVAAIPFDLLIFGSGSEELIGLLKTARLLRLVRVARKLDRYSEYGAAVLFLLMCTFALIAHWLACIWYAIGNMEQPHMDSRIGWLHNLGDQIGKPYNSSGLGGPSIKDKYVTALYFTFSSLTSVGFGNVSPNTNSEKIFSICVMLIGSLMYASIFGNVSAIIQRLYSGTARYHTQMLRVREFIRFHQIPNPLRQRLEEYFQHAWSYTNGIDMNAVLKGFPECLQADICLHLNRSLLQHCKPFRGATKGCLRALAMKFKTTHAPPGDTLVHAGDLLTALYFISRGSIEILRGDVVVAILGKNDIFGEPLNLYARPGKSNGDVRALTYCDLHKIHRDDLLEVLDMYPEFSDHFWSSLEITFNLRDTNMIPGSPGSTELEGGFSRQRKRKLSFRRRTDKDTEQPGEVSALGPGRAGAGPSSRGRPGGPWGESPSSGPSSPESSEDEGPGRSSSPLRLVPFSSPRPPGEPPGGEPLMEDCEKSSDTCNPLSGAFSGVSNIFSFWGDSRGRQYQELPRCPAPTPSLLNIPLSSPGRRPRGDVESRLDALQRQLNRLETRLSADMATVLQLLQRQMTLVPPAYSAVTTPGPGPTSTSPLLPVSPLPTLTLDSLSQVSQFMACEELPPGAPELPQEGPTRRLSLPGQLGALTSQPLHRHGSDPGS
Chain of Retinoic acid receptor RXR-alpha (Homo sapiens) (P19793 whole entry, looked up): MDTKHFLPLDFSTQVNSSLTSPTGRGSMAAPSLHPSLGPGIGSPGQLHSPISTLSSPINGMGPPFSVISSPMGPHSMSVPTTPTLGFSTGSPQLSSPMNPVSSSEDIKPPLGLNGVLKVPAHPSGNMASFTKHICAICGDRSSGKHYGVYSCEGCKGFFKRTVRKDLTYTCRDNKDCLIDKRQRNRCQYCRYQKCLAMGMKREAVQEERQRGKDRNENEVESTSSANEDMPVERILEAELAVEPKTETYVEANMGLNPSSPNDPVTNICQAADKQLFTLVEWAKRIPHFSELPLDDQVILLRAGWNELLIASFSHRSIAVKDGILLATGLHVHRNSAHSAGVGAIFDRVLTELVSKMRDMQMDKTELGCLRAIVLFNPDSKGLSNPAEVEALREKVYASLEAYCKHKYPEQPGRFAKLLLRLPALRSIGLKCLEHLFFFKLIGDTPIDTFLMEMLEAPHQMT
Chain of Thyroid hormone receptor beta (Homo sapiens) (P10828 whole entry, looked up): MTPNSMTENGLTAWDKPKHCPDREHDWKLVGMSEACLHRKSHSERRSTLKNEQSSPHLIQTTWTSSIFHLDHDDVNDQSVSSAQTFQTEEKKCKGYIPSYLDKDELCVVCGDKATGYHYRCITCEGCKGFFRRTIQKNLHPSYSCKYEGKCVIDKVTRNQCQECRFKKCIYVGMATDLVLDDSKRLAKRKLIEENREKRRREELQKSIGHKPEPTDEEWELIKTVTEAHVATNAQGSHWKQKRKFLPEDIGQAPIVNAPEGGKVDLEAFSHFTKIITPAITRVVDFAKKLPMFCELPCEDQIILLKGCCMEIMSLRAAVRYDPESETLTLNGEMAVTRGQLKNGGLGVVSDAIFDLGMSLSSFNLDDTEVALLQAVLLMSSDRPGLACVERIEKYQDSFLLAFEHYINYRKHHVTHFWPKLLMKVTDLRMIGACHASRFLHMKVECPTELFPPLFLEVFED
Chain of DNA dC->dU-editing enzyme APOBEC-3G (Homo sapiens) (Q9HC16 whole entry, looked up): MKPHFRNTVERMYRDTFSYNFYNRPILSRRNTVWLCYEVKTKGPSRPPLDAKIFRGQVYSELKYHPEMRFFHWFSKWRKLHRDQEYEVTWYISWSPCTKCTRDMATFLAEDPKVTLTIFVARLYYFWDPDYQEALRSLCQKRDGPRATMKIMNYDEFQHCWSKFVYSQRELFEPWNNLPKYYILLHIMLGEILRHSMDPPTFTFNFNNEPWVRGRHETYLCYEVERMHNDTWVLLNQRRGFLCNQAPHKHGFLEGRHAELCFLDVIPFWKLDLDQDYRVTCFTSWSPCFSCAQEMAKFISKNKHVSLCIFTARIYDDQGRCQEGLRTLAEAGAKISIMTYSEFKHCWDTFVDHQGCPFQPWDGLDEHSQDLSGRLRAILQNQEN
Chain of Glucocorticoid receptor (Homo sapiens) (P04150 whole entry, looked up): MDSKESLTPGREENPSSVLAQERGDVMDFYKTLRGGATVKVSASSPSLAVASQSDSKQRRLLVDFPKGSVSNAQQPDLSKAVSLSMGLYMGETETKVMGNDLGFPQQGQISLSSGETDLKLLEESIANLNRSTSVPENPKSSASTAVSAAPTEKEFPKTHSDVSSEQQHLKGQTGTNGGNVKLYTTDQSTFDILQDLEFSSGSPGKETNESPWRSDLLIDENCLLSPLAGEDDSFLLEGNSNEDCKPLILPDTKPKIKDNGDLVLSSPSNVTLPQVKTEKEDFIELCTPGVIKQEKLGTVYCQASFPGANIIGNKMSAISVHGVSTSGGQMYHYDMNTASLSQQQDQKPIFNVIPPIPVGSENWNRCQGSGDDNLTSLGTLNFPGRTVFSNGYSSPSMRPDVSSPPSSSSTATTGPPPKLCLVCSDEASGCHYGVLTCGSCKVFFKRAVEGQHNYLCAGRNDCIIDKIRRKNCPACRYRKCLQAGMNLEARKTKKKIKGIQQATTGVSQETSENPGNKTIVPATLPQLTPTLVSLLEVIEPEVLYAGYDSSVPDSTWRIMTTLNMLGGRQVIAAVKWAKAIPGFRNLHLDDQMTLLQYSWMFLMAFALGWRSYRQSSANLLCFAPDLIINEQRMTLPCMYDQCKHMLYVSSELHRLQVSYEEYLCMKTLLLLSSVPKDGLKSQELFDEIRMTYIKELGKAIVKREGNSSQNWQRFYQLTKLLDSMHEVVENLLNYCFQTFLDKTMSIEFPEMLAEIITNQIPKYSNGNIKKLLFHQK

On to `CN1CCN2c3ncccc3Cc3ccccc3C2C1` (stereo unspecified), for which the call in experiment [1] and in experiment [3] was inactive. In addition, the Potency result in experiment [2] was “inactive”.

With `O=C(O)c1nc(=O)[nH]c(=O)[nH]1`, the Potency result in [2] was “inactive”. Besides, the molecule was called inactive in [3].

For the molecule `CCCCC[C@H](O)C=C[C@H]1[C@H](O)CC(=O)[C@H]1CCCCCCC(=O)O`, the molecule was called inactive in [1].

As for `CC[C@H](C)C(=O)O[C@H]1C[C@H](O)C=C2C=C[C@H](C)[C@H](CC[C@@H](O)C[C@@H](O)CC(=O)O)[C@H]21`, the Potency entry in experiment [2] is “inactive”.

Regarding `C[C@@H]1C[C@H]2[C@@H]3CCC4=CC(=O)C=C[C@]4(C)[C@@]3(F)[C@@H](O)C[C@]2(C)[C@@]1(O)C(=O)CO`, the call in experiment [4], in experiment [5], in experiment [6], in experiment [8] and in experiment [9] was inactive. Further, the max response in experiment [7] is 10.8% and 0.324%; in experiment [10] it was 18.8% and -5.96%; in experiment [11], -0.0279% (inactive) and -1.12% (inactive). In addition, the activity change % (negative = inhibition) in [12] was 1.08% (inactive) and 5.56% (inactive). Also, the Potency entry in experiment [2] was “inactive”.

Turning to `Fc1ccc(C(c2ccc(F)cc2)N2CCN(CC=Cc3ccccc3)CC2)cc1`, in experiment [3], the result was inactive.

As to `C[C@@H](O[C@H]1OCCN(Cc2n[nH]c(=O)[nH]2)[C@@H]1c1ccc(F)cc1)c1cc(C(F)(F)F)cc(C(F)(F)F)c1`, in experiment [3], the molecule was called inactive.

In the case of `CCCCCCCCCCCCCCCC(=O)O[C@H]1[C@@H](O)[C@@H](O)[C@@H]([C@H](NC(=O)[C@@H]2C[C@@H](CCC)CN2C)[C@H](C)Cl)O[C@@H]1SC`, in experiment [3], the molecule was classed as inactive.

`O=C1CN2Cc3c(ccc(Cl)c3Cl)N=C2N1`: the molecule was called inactive in experiment [3].

Consider `CN(C)CCN(Cc1ccc(Cl)cc1)c1ccccn1`, for which the call in [3] was inactive.

As to `CC(C)CN(C[C@@H](O)[C@H](Cc1ccccc1)NC(=O)O[C@H]1CO[C@H]2OCC[C@H]21)S(=O)(=O)c1ccc(N)cc1`, the molecule was classed as inactive in [3].

As to `O=C1C(CCC(O)c2ccc(F)cc2)C(c2ccc(O)cc2)N1c1ccc(F)cc1` (stereo unspecified), the outcome in experiment [3] was inactive.

As to `COc1c(C)c2c(c(O)c1CC=C(C)CCC(=O)OCCN1CCOCC1)C(=O)OC2`, the Potency result in experiment [2] is “inactive”. Further, the call in [3] was inactive.

Turning to `CC(C)(CO)[C@@H](O)C(=O)NCCC(=O)O`, the result in experiment [3] was inactive.

Turning to `CC[C@H]1OC(=O)[C@H](C)[C@@H](O[C@H]2C[C@@](C)(OC)[C@@H](O)[C@H](C)O2)[C@H](C)[C@@H](O[C@@H]2O[C@H](C)C[C@H](N(C)C)[C@H]2O)[C@](C)(O)C[C@H](C)C(=NOCOCCOC)[C@H](C)[C@@H](O)[C@]1(C)O`, the outcome in [3] was inactive.

Turning to `COc1cc2c(cc1OC)CC(=O)N(CCCN(C)C[C@H]1Cc3cc(OC)c(OC)cc31)CC2`, the outcome in experiment [3] was inactive.

As for `CCC[C@H](N[C@@H](C)C(=O)N1[C@@H]2CCCC[C@H]2C[C@H]1C(=O)O)C(=O)OCC`, the molecule was classed as inactive in experiment [3].

Regarding `C=C1c2cccc(O)c2C(O)=C2C(=O)[C@@]3(O)C(O)=C(C(N)=O)C(=O)[C@@H](N(C)C)[C@@H]3[C@@H](O)[C@H]12`, the result in experiment [3] was inactive.
